Test results published in PubChem BioAssay AID1159580 (chemical genetic matrix, 2015).
Out of some 5,500 compounds screened, about 2,000 (36%) were called active. About 18% were inconclusive and are not listed. No stated cut-off is given here; in the data, active means normalized growth mostly below about 0.91 (no sharp cut-off); inconclusive means no clear call, values can overlap the other calls; inactive means mostly above about 0.92. The list shows a part of the results.

Test: chemical genetic growth profiling, strain panel (AID 1159580);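 further: tested at 20 µM; growth read once vehicle control cultures reached saturation at 30 °C; 1 = growth at the plate median or of vehicle wells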
Settings: growth OD
[1] = S. cerevisiae deletion strains, locus YAL013W, strain DEP1, stronger effect = lower value
[2] = S. cerevisiae deletion strains, locus YDR150W, strain NUM1, stronger effect = lower value
[3] = S. cerevisiae deletion strains, locus YNL322C, strain KRE1, stronger effect = lower value
[4] = S. cerevisiae deletion strains, locus YPL241C, strain CIN2, stronger effect = lower value

Measured: normalized growth

CC1C(=O)N(C)C(=O)c2nc[nH]c21 (configuration not stated)
inactive: [1] 0.997 | S. cerevisiae deletion strains, locus YAL040C, strain CLN3, stronger effect = lower value 0.993 | S. cerevisiae deletion strains, locus YCL061C, strain MRC1 (second series), stronger effect = lower value 1 | [2] 1.01 | S. cerevisiae deletion strains, locus YDR363W, strain ESC2, stronger effect = lower value 0.998 | S. cerevisiae deletion strains, locus YER002W, strain NOP16, stronger effect = lower value 1 | S. cerevisiae deletion strains, locus YGR229C, strain SMI1, stronger effect = lower value 0.992 | S. cerevisiae deletion strains, locus YMR307W, strain GAS1, stronger effect = lower value 0.991 | S. cerevisiae deletion strains, locus YNL128W, strain TEP1, stronger effect = lower value 1 | S. cerevisiae deletion strains, locus YNL175C, strain NOP13, stronger effect = lower value 1 | S. cerevisiae deletion strains, locus YNL197C, strain WHI3, stronger effect = lower value 0.989 | S. cerevisiae deletion strains, locus YNL224C, strain SQS1, stronger effect = lower value 1 | [3] 0.992 | S. cerevisiae deletion strains, locus YOR083W, strain WHI5 (second series), stronger effect = lower value 1.02 | [4] 1

Cc1nn(C)c(C)c1NS(=O)(=O)c1cc(Cl)sc1Cl
inactive: [1] 1 | S. cerevisiae deletion strains, locus YBR229C, strain ROT2, stronger effect = lower value 1.03 | S. cerevisiae deletion strains, locus YDL101C, strain DUN1, stronger effect = lower value 1.05 | S. cerevisiae deletion strains, locus YDL134C, strain PPH21, stronger effect = lower value 1.02 | [2] 0.956 | S. cerevisiae deletion strains, locus YEL061C, strain CIN8, stronger effect = lower value 1.03 | S. cerevisiae deletion strains, locus YGR078C, strain PAC10, stronger effect = lower value 1.01 | S. cerevisiae deletion strains, locus YHR030C, strain SLT2, stronger effect = lower value 1.04 | S. cerevisiae deletion strains, locus YHR087W, strain rtc3, stronger effect = lower value 1.03 | S. cerevisiae deletion strains, locus YJL187C, strain SWE1, stronger effect = lower value 1.02 | S. cerevisiae deletion strains, locus YJR043C, strain POL32, stronger effect = lower value 1.01 | S. cerevisiae deletion strains, locus YJR075W, strain HOC1, stronger effect = lower value 1.02 | S. cerevisiae deletion strains, locus YLR039C, strain RIC1, stronger effect = lower value 1 | S. cerevisiae deletion strains, locus YLR058C, strain SHM2 (second series), stronger effect = lower value 1.03 | S. cerevisiae deletion strains, locus YLR085C, strain ARP6, stronger effect = lower value 1.03 | S. cerevisiae deletion strains, locus YLR262C, strain YPT6, stronger effect = lower value 0.993 | S. cerevisiae deletion strains, locus YML094W, strain GIM5, stronger effect = lower value 1.01 | S. cerevisiae deletion strains, locus YMR219W, strain ESC1, stronger effect = lower value 1.01 | S. cerevisiae deletion strains, locus YMR263W, strain SAP30, stronger effect = lower value 0.914 | S. cerevisiae deletion strains, locus YNL153C, strain GIM3, stronger effect = lower value 1.04 | S. cerevisiae deletion strains, locus YNL298W, strain CLA4 (second series), stronger effect = lower value 1.04 | [3] 1.01 | S. cerevisiae deletion strains, locus YNR030W, strain Alg12, stronger effect = lower value 1.01 | S. cerevisiae deletion strains, locus YPL055C, strain LGE1, stronger effect = lower value 1.01 | [4] 1.01 | S. cerevisiae deletion strains, locus YPR135W, strain CTF4, stronger effect = lower value 1.14 | S. cerevisiae strains, strain wild type, stronger effect = lower value 1.02
